{"source": "PubChem BioAssay (EPA / NIEHS)", "key": {"[1]": {"target": "Neuropeptide Y receptor type 2 (Homo sapiens) (UniProt P49146)", "sequence (P49146 whole entry, looked up)": "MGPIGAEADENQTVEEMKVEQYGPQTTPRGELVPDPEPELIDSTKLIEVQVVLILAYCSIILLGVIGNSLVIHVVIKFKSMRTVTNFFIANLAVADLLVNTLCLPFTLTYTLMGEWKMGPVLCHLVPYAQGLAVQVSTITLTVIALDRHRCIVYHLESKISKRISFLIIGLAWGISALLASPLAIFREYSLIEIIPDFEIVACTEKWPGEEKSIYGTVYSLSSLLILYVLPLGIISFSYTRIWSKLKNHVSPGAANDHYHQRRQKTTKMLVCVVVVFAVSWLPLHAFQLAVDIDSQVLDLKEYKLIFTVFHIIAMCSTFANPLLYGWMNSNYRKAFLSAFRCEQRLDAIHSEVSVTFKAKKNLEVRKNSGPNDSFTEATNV", "test": "NVS_GPCR_hNPY2: NovaScreen (NVS) G Protein-Coupled Receptor Assay for human Neuropeptide Receptor Y2 (NPY2) (AID 2283277)", "in_short": "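Radioligand binding on membranes extracted from SK-N-MC cells, cell-free, read 1 h after dosing by filter-based scintillation counting. Loss of signal vs DMSO. Primary screen in duplicate at 25 uM; actives followed up in concentration-response up to 50 uM.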"}, "[2]": {"target": "human Neurokinin, NK2 Receptor, TACR2 (gene 6865) (UniProt P21452)", "sequence (P21452 whole entry, looked up)": "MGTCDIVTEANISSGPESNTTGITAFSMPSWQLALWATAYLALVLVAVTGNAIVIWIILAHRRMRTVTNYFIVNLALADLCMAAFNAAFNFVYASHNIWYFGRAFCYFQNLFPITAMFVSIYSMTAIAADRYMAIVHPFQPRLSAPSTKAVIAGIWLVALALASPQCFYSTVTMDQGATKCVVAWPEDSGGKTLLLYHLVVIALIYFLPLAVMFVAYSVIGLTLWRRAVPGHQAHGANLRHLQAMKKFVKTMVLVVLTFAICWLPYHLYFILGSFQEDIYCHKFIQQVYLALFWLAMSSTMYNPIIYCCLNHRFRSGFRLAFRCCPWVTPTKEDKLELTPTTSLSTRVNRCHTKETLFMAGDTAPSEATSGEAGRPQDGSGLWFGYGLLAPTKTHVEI", "test": "NVS_GPCR_hNK2: NovaScreen (NVS) G Protein-Coupled Receptor Assay for human Neurokinin, NK2 Receptor (AID 2283278);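 note: actives reduce bound radioligand signal relative to DMSO baseline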", "in_short": "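CHO-derived membrane protein, radioligand displacement, filter scintillation read at 4 h post-dose. Single-point 25 uM in duplicate, then concentration series for actives; DMSO as negative control.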"}, "[3]": {"target": "human Opioid Receptor Delta 1 (Opiate D1), OPRD1 (gene 4985) (UniProt P41143)", "sequence (P41143 whole entry, looked up)": "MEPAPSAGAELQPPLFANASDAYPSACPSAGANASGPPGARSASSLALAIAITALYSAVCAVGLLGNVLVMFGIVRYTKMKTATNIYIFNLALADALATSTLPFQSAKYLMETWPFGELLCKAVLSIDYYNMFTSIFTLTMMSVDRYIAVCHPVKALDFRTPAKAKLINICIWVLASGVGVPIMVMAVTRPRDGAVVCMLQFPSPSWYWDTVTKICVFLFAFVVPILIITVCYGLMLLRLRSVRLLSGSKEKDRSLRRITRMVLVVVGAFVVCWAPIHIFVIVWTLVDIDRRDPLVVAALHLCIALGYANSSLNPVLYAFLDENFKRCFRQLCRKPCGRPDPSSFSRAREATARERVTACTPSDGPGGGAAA", "test": "NVS_GPCR_hOpiate_D1: NovaScreen (NVS) G Protein-Coupled Receptor Assay for human Opioid Receptor Delta 1 (Opiate D1) (AID 2283280)", "in_short": "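Radioligand displacement on membranes from CHO cells expressing the receptor, read by filter scintillation counting 1 h after dosing. Duplicate single-point screen at 25 uM, then concentration series for actives; loss of signal versus DMSO.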"}, "[4]": {"target": "human Thromboxane A2 Receptor (TXA2), TBXA2R (gene 6915) (UniProt P21731)", "sequence (P21731 whole entry, looked up)": "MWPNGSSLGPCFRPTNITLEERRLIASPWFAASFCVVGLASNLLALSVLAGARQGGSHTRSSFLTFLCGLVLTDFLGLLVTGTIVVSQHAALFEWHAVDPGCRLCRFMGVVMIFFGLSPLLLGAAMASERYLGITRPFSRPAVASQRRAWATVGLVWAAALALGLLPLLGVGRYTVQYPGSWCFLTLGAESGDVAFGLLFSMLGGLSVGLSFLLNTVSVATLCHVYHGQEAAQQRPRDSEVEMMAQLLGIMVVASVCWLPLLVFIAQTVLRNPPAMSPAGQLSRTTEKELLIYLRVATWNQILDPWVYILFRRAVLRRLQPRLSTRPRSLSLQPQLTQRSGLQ", "test": "NVS_GPCR_hTXA2: NovaScreen (NVS) G Protein-Coupled Receptor Assay for human Thromboxane A2 Receptor (TXA2) (AID 2283282);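 note: actives reduce bound radioligand signal relative to DMSO baseline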", "in_short": "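Cell-free radioligand binding with human platelet-derived receptor; 1 h after dosing, filter-based scintillation counting, loss of signal vs DMSO. Primary screen in duplicate at 25 uM.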"}, "[5]": {"target": "human Orphanin, Opioid Related Nociceptin Receptor 1 (ORL1), OPRL1 (gene 4987) (UniProt P41146)", "sequence (P41146 whole entry, looked up)": "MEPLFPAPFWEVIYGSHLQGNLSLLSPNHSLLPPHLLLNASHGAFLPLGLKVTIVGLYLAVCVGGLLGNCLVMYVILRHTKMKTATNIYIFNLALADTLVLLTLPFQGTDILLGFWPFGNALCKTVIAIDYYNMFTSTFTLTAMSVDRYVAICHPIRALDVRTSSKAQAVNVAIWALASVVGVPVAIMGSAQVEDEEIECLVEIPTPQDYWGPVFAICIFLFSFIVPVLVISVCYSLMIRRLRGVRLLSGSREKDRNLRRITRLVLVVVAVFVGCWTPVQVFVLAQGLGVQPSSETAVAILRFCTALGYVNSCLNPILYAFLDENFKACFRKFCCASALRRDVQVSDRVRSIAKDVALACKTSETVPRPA", "test": "NVS_GPCR_hORL1: NovaScreen (NVS) G Protein-Coupled Receptor Assay for human Orphanin, Opioid Related Nociceptin Receptor 1 (ORL1) (AID 2283283)", "in_short": "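Filter-based radioligand displacement with receptor extracted from HEK293 cells, read 1 hour after dosing by scintillation counting. Duplicate single-point screen at 25 uM; qualifying chemicals then run in concentration-response to 50 uM, analysed relative to DMSO.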"}, "[6]": {"target": "mouse Cholecystokinin, CCK1 Receptor (CCKA), Cckar (gene 12425) (UniProt O08786)", "sequence (O08786 whole entry, looked up)": "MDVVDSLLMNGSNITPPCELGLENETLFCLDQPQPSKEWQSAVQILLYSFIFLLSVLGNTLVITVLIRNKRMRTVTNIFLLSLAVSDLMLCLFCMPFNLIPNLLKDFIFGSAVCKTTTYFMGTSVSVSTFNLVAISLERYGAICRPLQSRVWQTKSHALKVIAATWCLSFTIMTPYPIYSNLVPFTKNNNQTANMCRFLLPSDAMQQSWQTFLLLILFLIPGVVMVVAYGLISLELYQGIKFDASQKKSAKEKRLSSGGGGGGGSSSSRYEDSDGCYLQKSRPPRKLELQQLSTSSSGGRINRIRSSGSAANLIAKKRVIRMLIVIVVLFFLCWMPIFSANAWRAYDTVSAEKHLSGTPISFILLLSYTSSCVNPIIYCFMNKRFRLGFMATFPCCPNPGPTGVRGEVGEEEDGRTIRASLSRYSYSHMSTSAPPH", "test": "NVS_GPCR_mCCKAPeripheral: NovaScreen (NVS) G Protein-Coupled Receptor Assay for mouse Cholecystokinin, CCK1 Receptor (CCKA) (AID 2283285)", "in_short": "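Radioligand competitive displacement on mouse pancreatic membranes, 2 h incubation; filter-based scintillation counting, loss of signal versus DMSO. Single-concentration screen at 25 uM in duplicate, actives retested in concentration-response up to 50 uM.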"}, "[7]": {"target": "human Vasopressin 1A Receptor (V1A), AVPR1A (gene 552) (UniProt P37288)", "sequence (P37288 whole entry, looked up)": "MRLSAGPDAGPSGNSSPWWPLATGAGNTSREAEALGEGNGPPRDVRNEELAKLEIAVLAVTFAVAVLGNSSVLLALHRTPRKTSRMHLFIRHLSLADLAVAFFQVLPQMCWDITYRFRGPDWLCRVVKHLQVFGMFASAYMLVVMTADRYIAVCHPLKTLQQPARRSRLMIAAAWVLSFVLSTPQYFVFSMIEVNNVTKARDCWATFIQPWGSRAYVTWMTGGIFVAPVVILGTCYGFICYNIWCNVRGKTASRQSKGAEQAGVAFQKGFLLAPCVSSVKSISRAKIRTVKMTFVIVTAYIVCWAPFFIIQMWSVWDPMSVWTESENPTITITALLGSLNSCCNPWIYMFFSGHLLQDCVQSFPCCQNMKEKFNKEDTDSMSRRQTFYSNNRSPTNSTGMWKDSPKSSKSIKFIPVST", "test": "NVS_GPCR_hV1A: NovaScreen (NVS) G Protein-Coupled Receptor Assay for human Vasopressin 1A Receptor (V1A) (AID 2283284)", "in_short": "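Cell-free radioligand displacement on human platelet preparations, 1.5 h incubation, filter-based scintillation counting. Chemicals first tested in duplicate at 25 uM; actives then run in concentration-response up to 50 uM, loss of signal fitted against DMSO.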"}, "[8]": {"target": "human Purinergic Receptor P2Y, P2RY1 (gene 5028) (UniProt P47900)", "sequence (P47900 whole entry, looked up)": "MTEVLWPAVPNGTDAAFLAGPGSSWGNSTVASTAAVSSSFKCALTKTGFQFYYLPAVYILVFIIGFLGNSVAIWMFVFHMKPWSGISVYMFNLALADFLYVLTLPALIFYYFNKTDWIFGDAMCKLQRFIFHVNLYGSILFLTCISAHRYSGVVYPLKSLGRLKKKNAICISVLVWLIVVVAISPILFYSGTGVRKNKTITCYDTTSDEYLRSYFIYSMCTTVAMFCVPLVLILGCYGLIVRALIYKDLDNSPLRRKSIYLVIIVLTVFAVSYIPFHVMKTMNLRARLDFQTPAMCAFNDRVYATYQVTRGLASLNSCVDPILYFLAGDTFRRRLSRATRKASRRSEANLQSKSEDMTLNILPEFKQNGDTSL", "test": "NVS_GPCR_hPY2: NovaScreen (NVS) G Protein-Coupled Receptor Assay for human Purinergic Receptor P2Y (AID 2283281)", "in_short": "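Cell-free radioligand binding using U937-derived protein, 1 h after dosing, filter-based scintillation counting. Screened in duplicate at 25 uM; actives rerun as concentration-response up to 50 uM; loss of signal versus DMSO.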"}, "[9]": {"target": "rat Serotonin, 5-Hydroxytryptamine Receptor 1 (5HT1), Non-Selective Binding, Htr1a (gene 24473) (UniProt P19327)", "sequence (P19327 whole entry, looked up)": "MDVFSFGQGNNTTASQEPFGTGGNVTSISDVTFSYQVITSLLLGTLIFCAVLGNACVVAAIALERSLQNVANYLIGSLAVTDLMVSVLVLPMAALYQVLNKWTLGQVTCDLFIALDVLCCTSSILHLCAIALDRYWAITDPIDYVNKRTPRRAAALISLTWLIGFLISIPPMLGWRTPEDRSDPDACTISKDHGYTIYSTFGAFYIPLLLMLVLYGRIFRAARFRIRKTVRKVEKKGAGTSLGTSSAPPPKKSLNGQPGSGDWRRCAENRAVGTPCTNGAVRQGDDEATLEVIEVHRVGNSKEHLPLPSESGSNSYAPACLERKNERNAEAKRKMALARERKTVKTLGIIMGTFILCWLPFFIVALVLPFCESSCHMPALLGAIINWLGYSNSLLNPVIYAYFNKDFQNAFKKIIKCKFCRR", "test": "NVS_GPCR_r5HT1_NonSelective: NovaScreen (NVS) G Protein-Coupled Receptor Assay for rat Serotonin, 5-Hydroxytryptamine Receptor 1 (5HT1), Non-Selective Binding (AID 2283286)", "in_short": "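Rat cortical membranes, radioligand displacement, 1 h incubation, read by filter scintillation. Primary screen in duplicate at 25 uM. Hits (e.g. ≥30% inhibition) went to concentration-response up to 50 uM, fitted as loss of binding versus DMSO.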"}, "[10]": {"target": "human Neurotensin Receptor (NTS), NTSR1 (gene 4923) (UniProt P30989)", "sequence (P30989 whole entry, looked up)": "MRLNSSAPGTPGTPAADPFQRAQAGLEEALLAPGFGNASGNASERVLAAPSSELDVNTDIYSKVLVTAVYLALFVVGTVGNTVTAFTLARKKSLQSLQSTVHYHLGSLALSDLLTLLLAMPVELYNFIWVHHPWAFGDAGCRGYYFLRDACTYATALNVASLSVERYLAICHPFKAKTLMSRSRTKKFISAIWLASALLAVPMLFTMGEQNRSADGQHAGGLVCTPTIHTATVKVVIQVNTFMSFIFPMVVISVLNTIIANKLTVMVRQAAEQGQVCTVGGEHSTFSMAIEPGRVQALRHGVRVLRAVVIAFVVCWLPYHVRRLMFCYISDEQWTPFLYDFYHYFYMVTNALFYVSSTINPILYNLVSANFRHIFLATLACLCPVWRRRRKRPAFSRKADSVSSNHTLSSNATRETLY", "test": "NVS_GPCR_hNTS: NovaScreen (NVS) G Protein-Coupled Receptor Assay for human Neurotensin Receptor (NTS) (AID 2283279)", "in_short": "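Radioligand displacement on human NTSR1 protein from CHO cells, cell-free, 1 h, filter-based scintillation counting. Primary screen at 25 uM in duplicate; hits rerun in concentration-response up to 50 uM.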"}}, "note": "Inconclusive results are not listed. The source made the active and inactive calls. Rule for the calls: active = hit-call score of the fitted dose curve at least 0.9, where 1 is the maximum; inconclusive = response in the unintended direction; inactive = score below 0.9."}
{"smiles": "[Cl-].[Cl-].[Hg+2]", "values": [{"measurement": "AC50", "setting": "[1]", "value": "8.85 µM (active)"}, {"measurement": "AC50", "setting": "[2]", "value": "0.838 µM (active)"}, {"measurement": "AC50", "setting": "[3]", "value": "0.275 µM (active)"}, {"measurement": "outcome", "setting": "[4]", "value": "inactive"}, {"measurement": "AC50", "setting": "[5]", "value": "0.321 µM (active)"}, {"measurement": "AC50", "setting": "[6]", "value": "18 µM (active)"}]}
{"smiles": "CC(O)CCO", "note": "(stereo not drawn)", "values": [{"measurement": "outcome", "setting": "[7]", "value": "inactive"}]}
{"smiles": "Cc1ccc(N)c(N)c1", "values": [{"measurement": "outcome", "setting": "[2]", "value": "inactive"}]}
{"smiles": "CN(C)C(=O)Nc1ccc(Cl)cc1", "values": [{"measurement": "outcome", "setting": "[4]", "value": "inactive"}]}
{"smiles": "CCCCCCCCn1sccc1=O", "values": [{"measurement": "outcome", "setting": "[8]", "value": "inactive"}, {"measurement": "AC50", "setting": "[4]", "value": "9.13 µM (active)"}, {"measurement": "AC50", "setting": "[5]", "value": "14.1 µM (active)"}]}
{"smiles": "Cc1ccc(N=C=O)cc1N=C=O", "values": [{"measurement": "outcome", "setting": "[9]", "value": "inactive"}]}
{"smiles": "O=P(OCCCl)(OCCCl)OCCCl", "values": [{"measurement": "outcome", "setting": "[3]", "value": "inactive"}]}
{"smiles": "O=[N+]([O-])C(Br)(CO)CO", "values": [{"measurement": "AC50", "setting": "[2]", "value": "1.21 µM (active)"}, {"measurement": "AC50", "setting": "[5]", "value": "5.41 µM (active)"}, {"measurement": "outcome", "setting": "[7]", "value": "inactive"}, {"measurement": "AC50", "setting": "[9]", "value": "32.8 µM (active)"}]}
{"smiles": "O=[N+]([O-])c1ccc(Oc2ccc(Cl)cc2Cl)cc1", "values": [{"measurement": "outcome", "setting": "[2]", "value": "inactive"}, {"measurement": "outcome", "setting": "[6]", "value": "inactive"}]}
{"smiles": "CCOC(=O)[C@]1(c2ccccc2)Oc2ccccc2[C@@H]1N", "values": [{"measurement": "outcome", "setting": "[10]", "value": "inactive"}, {"measurement": "AC50", "setting": "[3]", "value": "16.5 µM (active)"}, {"measurement": "AC50", "setting": "[9]", "value": "1.08 µM (active)"}]}
{"smiles": "O=C(N[C@H](c1ccccc1)[C@@H]1CN2CCC1CC2)c1c(Cl)ccc(C(F)(F)F)c1Cl", "values": [{"measurement": "AC50", "setting": "[2]", "value": "23.9 µM (active)"}, {"measurement": "outcome", "setting": "[3]", "value": "inactive"}, {"measurement": "AC50", "setting": "[5]", "value": "3.38 µM (active)"}, {"measurement": "outcome", "setting": "[9]", "value": "inactive"}]}
{"smiles": "N#CC(Br)Br", "values": [{"measurement": "outcome", "setting": "[2]", "value": "inactive"}]}
{"smiles": "N#CC(Br)(Br)C(N)=O", "values": [{"measurement": "outcome", "setting": "[2]", "value": "inactive"}, {"measurement": "AC50", "setting": "[5]", "value": "41.2 µM (active)"}]}
{"smiles": "Cc1cc(N=Nc2ccccc2C)ccc1N", "values": [{"measurement": "outcome", "setting": "[6]", "value": "inactive"}]}
{"smiles": "Cc1cccc(N)c1N", "values": [{"measurement": "outcome", "setting": "[2]", "value": "inactive"}]}
{"smiles": "COC(=O)Nc1nc2ccccc2[nH]1", "values": [{"measurement": "outcome", "setting": "[1]", "value": "inactive"}]}
{"smiles": "C[C@]12C=CC3=C4CCC(=O)C=C4CC[C@H]3[C@@H]1CC[C@@H]2O", "values": [{"measurement": "AC50", "setting": "[2]", "value": "15.6 µM (active)"}]}
{"smiles": "CC(C)(C)C(O)(CCc1ccc(Cl)cc1)Cn1cncn1", "note": "(stereo not drawn)", "values": [{"measurement": "AC50", "setting": "[2]", "value": "13.1 µM (active)"}, {"measurement": "outcome", "setting": "[4]", "value": "inactive"}, {"measurement": "outcome", "setting": "[6]", "value": "inactive"}]}
{"smiles": "Nc1ccc(N=Nc2ccccc2)cc1", "values": [{"measurement": "outcome", "setting": "[3]", "value": "inactive"}]}
